Measurements published in ChEMBL document CHEMBL1156829.
“And” between values parts separate entries of the source, which are not always exact repeats. Equal entries are not always repeated. Over roughly 5,400 compounds, “IFI” has its median near 2; the highest 2% begin near 22. This excerpt belongs to a sample that is enriched for the highest values.

Assay: NOVARTIS: Inhibition Frequency Index (IFI) - the number of HTS assays where a compound showed > 50% inhibition/induction, expressed as a percentage of the number of assays in which the compound was tested.
Type: functional

In order of rising IFI:
1. CCc1ccc(C=NNC(=O)COc2ccc3c(c2)OCO3)cc1  0%
2. Cc1ccc(-c2cc(C(=O)OCC(=O)c3cccc([N+](=O)[O-])c3)c3cc(C)ccc3n2)cc1  0%
3. COc1ccc(NC(=O)CCCCCn2c(SCc3cc(=O)oc4cc(O)ccc34)nc3ccsc3c2=O)cc1  0%
4. CC(C)(C)c1ccc(CNC(=O)C(Cc2ccc(O)cc2)c2ccccc2)cc1 (centres undefined)  0%
5. CCC(=O)N1CCc2cc(Br)cc(S(=O)(=O)N3CC(C)CC(C)C3)c21 (centres undefined)  0%
6. COc1ccc(-c2nc(NC(=O)CS(=O)(=O)c3ccccc3)sc2C)cc1  0%
7. c1ccc(Oc2ccc(Nc3nc4nonc4nc3Nc3ccc(Oc4ccccc4)cc3)cc2)cc1  0%
8. COc1ccc(C2=C(c3ccc(OC)cc3)C3(c4ccccc4)C(=O)C2(c2ccccc2)C2C(=O)N(c4ccc(F)cc4)C(=O)C23)cc1 (centres undefined)  0%
9. CN(/C=C/C1=[N+](C)c2ccc(Cl)cc2C1(C)C)c1ccccc1  0%
10. CC1CCN(S(=O)(=O)c2ccc(C(=O)Nc3sc4c(c3C(N)=O)CCN(C)C4)cc2)CC1  0%
11. CN1C=CC(=Cc2sc3ccccc3[n+]2C)C=C1  0%
12. CCCOC(=O)C1=C(C)NC2=C(C(=O)CC(c3ccc(OC)c(OC)c3)C2)C1c1ccc(O)c(OCC)c1 (centres undefined)  0%
13. CCOC(=O)c1cc(S(=O)(=O)NCc2ccc(F)cc2)n[nH]1  0%
14. CC12C(=O)N(c3cccc(C(=O)O)c3)C(=O)C1C1c3ccccc3C2c2ccccc21 (centres undefined)  0%
15. CCOC(=O)c1ccc(NCc2c(C)[nH]c(C(=O)OCC)c2C)cc1  0%
16. Oc1ccc(-c2cncc(NCc3ccccc3)n2)cc1  0%
17. CN(C)c1cc[n+](CC(=O)c2ccc(Cl)cc2)cc1  0%
18. CSc1oc(-c2ccccc2)nc1C(N)=O  0%
19. O=C1C(=Nc2cccc(C(F)(F)F)c2)c2ccccc2N1CN1CCc2ccccc2C1  0%
20. COc1ccc(/C=C/c2nc(=O)c3ccccc3o2)cc1  0%
21. O=C(COc1ccccc1Cl)OCc1cc(=O)n2nc(C3CC3)sc2n1  0%
22. Cc1cc(S(=O)(=O)NC(Cc2ccc([N+](=O)[O-])cc2)C(=O)O)c(Cl)cc1Cl (centres undefined)  1.03%
23. Cn1nc(C(=O)NCc2ccccc2)c2c1CCN(Cc1cccc(O)c1)C2  1.22%
24. CCOC(=O)c1sc2nc(N)c(C#N)c(-c3cccs3)c2c1N  1.35%
25. COc1ccc2c(c1)C(C)(CC#N)C(=O)N2C (centres undefined)  1.51%
26. GNF-Pf-2945, CHEMBL581676  1.82%
27. CCCCNC(=S)N(Cc1cccs1)Cc1cc2cc(C)ccc2[nH]c1=O  1.82%
28. CC(C)CN(C(C(=O)NC(CN1CCCC1)c1ccccc1)c1ccccc1)S(=O)(=O)c1ccccn1 (centres undefined)  1.96%
29. CCOC(=O)c1c(C)[n+](-c2ccc(C)cc2)c(CC)c2cc(OC)c(OC)cc12  2.29%
30. CCSCCOC(=O)C1=C(C)NC2=C(C(=O)CCC2)C1c1ccc(OC)c(Br)c1 (centres undefined)  2.33%
31. CCCCNC(=O)c1nn(-c2ccc(OC)cc2)c(=O)c2ccccc12  2.35%
32. COc1nc(C)nc(NC(=O)NC(=O)c2c(OC)ccc([N+](=O)[O-])c2OC)n1  2.61%
33. C=CCC(=O)NC1CCN(CC(O)CN(Cc2ccccc2)S(=O)(=O)c2ccccc2)C1 (centres undefined)  2.91%
34. C1=C(c2ccc(CN3CCCCC3)cc2)N2CCN=C2c2ccccc21  2.98%
35. Cc1cc(C)c2cc(CN(CCN(C)C)C(=S)NCCCN(C)C)c(=O)[nH]c2c1  3.12%
36. Cc1ccn2c(NC(C)(C)CC(C)(C)C)c(-c3ccccc3OC(=O)CCc3ccccc3)nc2c1  3.74%
37. CC1CCCCN1CCCNc1ncc(C(=O)NCCc2ccccc2)c(NCC2CCCO2)n1 (centres undefined)  3.81%
38. CC(C(=O)NCCCN)N(Cc1ccccc1)S(C)(=O)=O (centres undefined)  3.92%
39. Cc1ccc2ncnc(Nc3cccc(C(F)(F)F)c3)c2c1  4.41%
40. CCCCCc1ccc(OCCOCC[n+]2ccccc2)c(CCCCC)c1  4.54%
41. CCOC(=O)C1=C(CC)NC2=C(C(=O)CC(C)(C)C2)C1c1ccccc1F (centres undefined)  4.6%
42. CCCCOc1ccc(C(=O)Oc2ccccc2-c2nc3cc(C)ccn3c2NC(C)(C)CC(C)(C)C)cc1  4.67%
43. CCN(CC)S(=O)(=O)c1ccc(-c2csc(Nc3ccc(C)c(C)c3)n2)cc1  4.71%
44. Cc1ccc(-c2c3c4n(c(-c5ccc(Cl)cc5)cn4c2C(=O)Nc2ccccc2Cl)CCCC3)cc1  6.06%
45. Cc1ccc(C)c(S(=O)(=O)N=C2C=C(SCC(=O)O)C(=O)c3ccccc32)c1  6.25%
46. CN(C)c1ccc(/C=C/c2cccc[n+]2C)cc1  6.3%
47. Clc1ccc(Nc2nc3nonc3nc2Nc2ccc(Cl)c(Cl)c2)cc1Cl  7.14%
48. Nc1nc(N)c2c(OCc3ccc(C(F)(F)F)cc3)cccc2n1  7.63%
49. CC[n+]1c(/C=C(C)/C=C2\Sc3ccccc3N2CCO)sc2ccccc21  7.69%
50. CCN(CC)c1scc(-c2ccc(Br)cc2)[s+]1  7.69%
51. CCN1/C(=C/c2cccc[n+]2C)C=Cc2ccc(C)cc21  7.79%
52. COCCN1C(=O)c2ccccc2C(C(=O)Nc2cccc(C(F)(F)F)c2)C1c1cccs1 (centres undefined)  9.09%
53. CO[C@H]1C[C@H](C)Cc2cc(O)cc(c2)NC(=O)C(C)=CCC[C@H](OC)[C@@H](OC(N)=O)C(C)=CC(C)[C@H]1O (some centres undefined)  9.62%
54. O=C(Nc1nc(-c2ccccc2)cs1)c1ccccc1O  9.79%
55. CN(C)c1ccc(-c2nc(-c3ccc(-c4[nH]c(-c5ccc(N(C)C)cc5)nc4-c4ccccc4)cc3)c(-c3ccccc3)[nH]2)cc1  12.5%
56. CN(C)c1ccc(C(=Cc2cc(-c3ccccc3)cc(-c3ccccc3)[o+]2)c2ccc(N(C)C)cc2)cc1  12.7%
57. Cc1ccc(S(=O)(=O)N=C2C=C(Sc3nc4ccccc4[nH]3)C(=O)c3ccccc32)cc1  12.7%
58. GNF-Pf-1437, CHEMBL576411  14.3%
59. COc1ccc2nc3cc(Cl)ccc3c(NCCN(CCN)CCN)c2c1  14.5%
60. CCN1C=C(c2ccc(C)cc2)S/C1=C\c1sc2ccccc2[n+]1C  14.7%
61. CCC(C)(C)c1ccc(Oc2ccc(NC(=O)c3ccc([N+](=O)[O-])o3)cc2)cc1  15.2%
62. c1ccc(-c2cc(N3CCOCC3)nc(-c3ccccn3)n2)nc1  15.4%
63. Cc1ccc(C=Cc2ccc(N(C)C)cc2)[n+](C)c1  15.4%
64. CC(C)CC[n+]1ccccc1C=Cc1ccc(N(C)C)cc1  15.4%
65. CCN1/C(=C/c2cccc[n+]2C)Sc2ccc(OC)cc21  15.4%
66. Clc1ccccc1Nc1nc2nonc2nc1Nc1cccc(Br)c1  15.4%
67. CCN1/C(=C/c2cccc[n+]2C)C=Cc2cc(C)ccc21  15.4%
68. CCN1C(=Cc2sc3ccc(O)cc3[n+]2CC)C=Cc2cc(C)ccc21  15.4%
69. c1ccc(-c2cc(NCCCN3CCOCC3)nc(-c3ccccn3)n2)nc1  15.4%
70. COc1cccc2c1C(=O)c1c(O)c3c(c(O)c1C2=O)C[C@](O)(C(C)=O)C[C@@H]3O[C@H]1C[C@@H](N)[C@H](O)[C@H](C)O1  19.7%
71. COc1cccc2c1C(=O)C1C(O)=C3C(=C(O)C1C2=O)CC(O)(C(C)=NN=C1CC(C)(C)N(O)C(C)(C)C1)CC3OC1CC(C)(N)C(O)CO1 (centres undefined)  21.4%
72. O=C(CSc1oc(-c2ccc(Cl)cc2)nc1[P+](c1ccccc1)(c1ccccc1)c1ccccc1)c1ccccc1  21.4%
73. FC(F)(F)c1cccc(Nc2nc3nonc3nc2Nc2ccc(Br)cc2)c1  22.2%
74. CCC(/C=C1\Sc2ccc(OC)cc2N1CCCS(=O)(=O)O)=C\c1sc2ccc(OC)cc2[n+]1CCCS(=O)(=O)O  22.7%
75. FC(F)(F)c1cccc(Nc2nc3nonc3nc2Nc2ccc(Cl)cc2)c1  22.7%
76. C=CCSc1oc(-c2ccco2)nc1[P+](c1ccccc1)(c1ccccc1)c1ccccc1  23.1%
77. CCN1C(=Cc2sc3ccccc3[n+]2C)C=Cc2cccc(C)c21  23.1%
78. CSc1oc(C(C)(C)C)nc1[P+](c1ccccc1)(c1ccccc1)c1ccccc1  23.2%
79. CCN1C(=Cc2sc3ccccc3[n+]2C)C=Cc2ccc(C)cc21  23.8%
80. CN(C)c1ccc(/C=C/c2cccc(/C=C/c3ccc(N(C)C)cc3)[n+]2C)cc1  25%
81. Cc1ccc(S(=O)(=O)N=C2C=C(Sc3nnc[nH]3)C(=O)c3ccccc32)cc1  25%
82. O=C1C(Sc2nnc[nH]2)=CC(=NS(=O)(=O)c2cccs2)c2ccccc21  25%
83. COc1cccc2c1C(=O)c1c(O)c3c(c(O)c1C2=O)C[C@@](O)(C(=O)CO)C[C@@H]3O[C@@H]1C[C@H](N)[C@H](O)[C@H](C)O1  25.6%
84. CN(C)c1ccc(C(=C2C=CC(=[N+](C)C)C=C2)c2ccc(N(C)C)cc2)cc1  25.7%
85. CC(C)C[C@@H]1NC(=O)[C@@H](CC(C)C)NC(=O)[C@H](C(C)C)NC(=O)[C@H]2CSSC[C@@H](NC1=O)C(=O)N2  25.9%
86. CCCCN(CCCC)[P+](N(CCCC)CCCC)(N(CCCC)CCCC)N(CCCC)CCCC  27.3%
87. CCN(CC)c1ccc(C=NNC(=O)c2ccc(Nc3nc(-c4ccccc4)cs3)cc2)c(O)c1  27.3%
88. CCCCCC[n+]1ccccc1C=Cc1ccc(N(C)C)cc1  27.6%
89. CCN1/C(=C/C=C/C2=[N+](C)c3ccc(C)cc3C2(C)C)C=Cc2ccccc21  28.6%
90. CCN1/C(=C\C=C\C2=[N+](C)c3ccccc3C2(C)C)N(c2ccccc2)c2ccccc21  28.6%
91. GNF-Pf-448, CHEMBL580641  30%
92. CN(C)c1ccc(-c2cc(-c3ccccc3)[s+]c(-c3ccccc3)c2)cc1  31.4%
93. CC1=C(CO)C(=O)O[C@@H]([C@@H](C)[C@H]2CC[C@H]3[C@@H]4C[C@H]5O[C@]56[C@@H](O)C=CC(=O)[C@]6(C)C4CC[C@]23C)C1 (some centres undefined)  32.1%

For `CC[n+]1ccccc1C=Cc1ccc(N(C)C)cc1`, the IFI was 6.57% and 5.88%.
